Sampled rows, rich in hits. Any-hit rate of the full collection: about 1.3%.
Six1-Eya2 blk: qHTS Assay for Inhibitors of the Six1/Eya2 Interaction. Homeobox protein SIX1 (Homo sapiens) + Protein phosphatase EYA2 (Homo sapiens), …. AlphaScreen GST-Six1/His-Eya2 binding, biochemical; hits give low values. activity change, % (no concentration beside the values). 360,000 compounds, 0.56% hits
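AlphaScreen luminescence read after one hour at 37 °C in darkness. Pin-transferred compounds met GST-Six1 and His-Eya2 protein (5X stock 250 nM/500 nM) plus glutathione donor and Ni-chelate acceptor beads (5X, 50 ug/mL).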
pAkt inh: HTS Assay for Inhibitors of Akt Phophorylation: Primary Screen; Neuro2A IGF-stimulated pAkt S473 HTRF, 20 min; hits give low values; activity change, % for hits at 50 µM; 360,000 compounds, 0.32% hits; AID 651550, 2012; in the data active = activity change below about -80%; inconclusive = mostly about -51% to -80%
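Neuro2A cells in DMEM with 0.5% FBS, overnight at 37 deg C, given compound at single 50 µM final, then IGF (6 nM final) for 20 min at 37 deg C. Lysed; phospho-Akt Ser473 by HTRF after 24 h, 665/615 ratio.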
CtBP-E1A blk: qHTS Assay for Inhibitors of the CtBP/E1A Interaction | AlphaScreen GST-E1A/His-CtBP binding, 1536-well; hits give low values | activity change, % (no concentration beside the values) | 340,000 compounds, 0.49% hits | AID 651724, 2012
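AlphaScreen with 125 nM GST-E1A and 125 nM His-CtBP (5X stocks) in Tris pH 8.0, 300 mM NaCl, BSA, Tween 20, TCEP. Compounds preincubated 2 h at 37 deg C, then glutathione donor/nickel acceptor beads added for 1 h at 37 deg C in dark.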
CCT chaperon mod: High-Throughput Screening for Modulators of Cytosolic Chaperonin Activity; purified chaperonin ATPase assay, HTRF ADP detection, 30 min; activity change, % (concentration not given with the values), hits read low; 360,000 compounds, 0.3% hits; in the data active = activity change below about -30%
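Nucleotide hydrolysis assay: TRiC at 20–40 nM final (set by batch activity) with 10 uM ATP, 30 min at 37 °C, in presence of 76 uM compound. Detection by competitive ADP HTRF, 30 min ambient.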
Numbers without * were called inactive; i = inactive; ? = inconclusive; · = no result given. Rule as the data show it, unless noted: active = activity change below about -65%; inconclusive = mostly about -30% to -63%; inactive = weaker than that. % is scaled to controls: 0 for no effect and ±100 for the full control effect.

SMILES	Six1-Eya2 blk	pAkt inh	CtBP-E1A blk	CCT chaperon mod
Oc1ccc(N=Nc2c(O)ccc3ccccc23)cc1	-70*	i	-75*	1
C=CCNC(=S)N/N=C(\C)c1ccccn1	-89*	i	-97*	1
COc1ccc(Cl)cc1C(=O)OCC(=O)NC(=O)c1cccn1C	2	i	-6	-1
O=C(Nc1nccs1)c1cc(S(=O)(=O)N2CCOCC2)ccc1Cl	-1	i	5	0
O=C(N/N=C/c1cc(Br)cc(Br)c1O)c1ccncc1	-80*	i	-93*	-3
CCOC(=O)c1ccc(NC(=O)C(=O)NCC2CCCO2)cc1 (stereo not given)	11	-108%*	-3	0
Cc1ccc(C(=O)Nn2cnc3scc(-c4cccs4)c3c2=O)c(O)c1	-9	i	0	-47*
COc1ccc(S(=O)(=O)Nc2cc3c4c(c2)C(C)C(=O)N4CCC3)cc1OC (stereo not given)	5	i	-6	2
CCOC(=O)c1sc(-c2ccccc2)cc1NC(=O)Nc1ccc([N+](=O)[O-])cc1	9	i	7	-6
CN(C)c1ccc2cc(S(=O)(=O)O)cc(O)c2c1	-73*	i	?	-2
COc1ccc(Cl)cc1NC(=S)N1CC(C)OC(C)C1 (stereo not given)	3	i	2	-2
COc1ccc(S(=O)(=O)NC2CC(C)(C)NC(C)(C)C2)c2ccccc12	3	i	14	-1
CN1/C(=C\C(=S)NC(=O)c2cccc(Br)c2)C(C)(C)c2ccccc21	-73*	i	-70*	-1
COCCn1c(=N)c(C(=O)NCCc2ccc(OC)cc2)cc2c(=O)n3cccc(C)c3nc21	-4	-107%*	0	1
O=C(N/N=C/c1cccc2cccnc12)c1ccccc1O	-92*	i	·	-3
COC(=O)c1cc(C(=O)OC)cc(N2C(=O)CN=C2Nc2nc(C)cc(C)n2)c1	6	-80%*	-14	-2
NC(=O)c1cc2ccccc2o/c1=N\NC(=O)c1ccncc1	-23	i	-20	-1
O=C(Cn1nc2ccccc2n1)N/N=C/c1cc([N+](=O)[O-])ccc1O	?	i	·	-4
NC(=O)COc1ccc(C(=O)/C=C2/C(=O)Nc3ccccc32)cc1	2	i	-17	-19
CCN(CC)S(=O)(=O)c1ccc(NC(=O)C2COc3ccccc3O2)cc1 (stereo not given)	16	-121%*	0	-8
CN(C)S(=O)(=O)N1CCC(Oc2cccc(C(=O)N3CCSCC3)c2)CC1	7	i	1	0
Cc1ccc(NCC(=O)N=Nc2c(O)[nH]c3ccc([N+](=O)[O-])cc23)cc1	-3	i	0	-3
O=C(NC(=S)NNC(=O)c1ccccc1O)c1ccc([N+](=O)[O-])cc1	-86*	i	·	1
CCN(CC)S(=O)(=O)c1ccc(C)c(NC(=O)COc2ccc3c(C)cc(=O)oc3c2)c1	-3	i	-3	-1
CCOCCCNc1nc(=S)[nH]c2cc(OC)c(OC)cc12	-83*	i	-92*	-3
SMILES	Six1-Eya2 blk	pAkt inh	CtBP-E1A blk	CCT chaperon mod
C[C@@H]1CN([C@@H](C)CO)C(=O)CCCn2nncc2CO[C@H]1CN(C)Cc1ccccc1	7	i	1	0
CSCCC(NC(=O)c1cccc(C)c1)C(=O)OCC(=O)Nc1c(C)nn(-c2ccccc2)c1C (stereo not given)	-2	i	-10	2
O=C(NNC(=O)c1cc(S(=O)(=O)N2CCOCC2)c(Cl)cc1Cl)c1ccccc1F	-66*	i	-87*	-2
COc1ccc(NC(=O)CCC(=O)c2cccs2)c(OC)c1	-4	i	0	-2
COc1ccc(OC)c(/C=C/C(=O)OCC(=O)N2C(C)CCCC2C)c1 (stereo not given)	-67*	i	-94*	0
Cc1ccn2c(NC3CCCC3)c(-c3ccncc3)nc2c1	-5	i	2	-2
Cc1cccc(NC(=O)CCc2ccccc2)c1C	20	i	-21	-49*
O=C(Nc1ccc(OC(F)F)cc1)c1cc(S(=O)(=O)N2CCOCC2)ccc1N1CCCC1	1	i	-3	-4
CCc1nc2ccc(C(=O)NCCOc3ccc(OC)cc3)cn2c1N(C)CCCc1ccccc1	-10	i	-29	0
O=C1c2cccnc2-c2ncccc21	-8	i	-5	0
Cn1ncc(Cl)c1C(=O)N/N=C/c1ccccn1	-80*	i	-75*	1
COc1ccc(CC(=O)Nc2nc(C)cs2)cc1	-2	i	-1	-6
O=C(N/C(=C/c1cccc([N+](=O)[O-])c1)C(=O)N1CCOCC1)c1ccc(Br)cc1	23	i	-1	-2
COc1cccc(/C=N/NC(=O)CNC(=O)CCc2ccccc2)c1O	-69*	i	·	1
CCN(CC)CCCNC(=O)c1[nH]c(C)c(C(=O)NC2CCCCC2)c1C	-7	-83%*	-3	-4
CCn1cc(/C=C(\NC(=O)c2ccccc2OC)C(=O)NCCN2CCOCC2)c2ccccc21	-6	i	4	1
NC(=O)NC(=O)CSc1nc(C2CCCCC2)n(-c2ccccc2)n1	2	i	9	-3
CCOc1ccc(Br)cc1C1=NN(C(C)=O)C(c2ccc([N+](=O)[O-])s2)O1 (stereo not given)	-10	i	?	0
CC(=O)Nc1ccc(N(CC(O)Cn2c3ccccc3c3ccccc32)S(=O)(=O)c2ccc(C)cc2)cc1 (stereo not given)	0	i	-6	-46*
Cn1ccnc1C(=O)Cc1ccc([N+](=O)[O-])cc1	2	i	-85*	0
CC(=NNC(=S)Nc1ccccc1Cl)c1ccccn1	-90*	i	-66*	-2
O=C(Cc1ccccc1[N+](=O)[O-])Nc1nccs1	-8	i	-6	-33*
O=S(=O)(c1ccc(Oc2ccc(Br)cc2)cc1)N1CCOCC1	9	-113%*	16	-9
O=[N+]([O-])c1ccccc1OCCN1CCOCC1	4	i	4	-1
COc1ccc(CCC(=O)N2CCN(c3ccc([N+](=O)[O-])cc3)CC2)cc1OC	4	i	-1	-5
COc1ccc(CC(C)Nc2cccc(SC)c2)cc1 (stereo not given)	-8	i	·	1

From PubChem BioAssay
